Measured values published in PubChem BioAssay (EPA / NIEHS).
Where “and” joins values, the source holds several entries; their conditions need not be identical. Equal values may be shown once. Calls of active or inactive are those of the source. How the source made its calls: active means hit-call score of the fitted dose curve at least 0.9, where 1 is the maximum; inactive means score below 0.9.

Legend:
[1] = ATG_DR4_LXR_CIS: Attagene CIS-FACTORIAL HepG2 Assay for human Liver X Receptor (LXR), DR4 submotif (AID 2282929); settings: HepG2 Attagene DR4 cis-reporter, mRNA transcription; AC50: actives raise or lower the signal unless noted; outcome: actives raise or lower the signal unless noted
In short: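 HepG2 cells transiently transfected with cis-promoter-driven multiplexed reporter units (DR4 element) were dosed for 24 h. Reporter mRNA was quantified by RT-PCR, fluorescent primer extension, HpaI digestion and capillary electrophoresis; bidirectional fitting versus DMSO baseline.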

[2] = biological target: Aryl hydrocarbon receptor (Homo sapiens) (UniProt P35869); experiment: ATG_Ahr_CIS: Attagene CIS-FACTORIAL HepG2 Assay for human Aryl Hydrocarbon Receptor (Ahr) (AID 2282930); settings: HepG2 AhR cis-factorial reporter transcription; actives raise or lower the signal
In short: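 Values derive from bidirectional fitting against DMSO negative control. Underlying signal: cis-element reporter mRNA in transiently transfected HepG2, harvested 24 h post-dose and measured by RT-PCR plus capillary electrophoresis.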

[3] = ATG_AP_1_CIS: Attagene CIS-FACTORIAL HepG2 Assay for human Activator Protein 1 (AP-1) (AID 2282931); settings: HepG2 Attagene cis-factorial AP-1 reporter mRNA; actives raise or lower the signal
In short: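 HepG2 cells transiently transfected with cis-element-driven multiplex reporter units; 24 h compound exposure. Reporter mRNA quantified by RT-PCR, FAM-labelled fragments resolved by capillary electrophoresis; bidirectional fit versus DMSO baseline.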

[4] = ATG_BRE_CIS: Attagene CIS-FACTORIAL HepG2 Assay for human Bone Morphogenetic Protein (BMP) Response Element (BRE) (AID 2282933); settings: HepG2 BMP response element reporter, Attagene transcription factor profiling; actives raise or lower the signal
In short: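 Read-out: reporter mRNA induction quantified by RT-PCR and capillary electrophoresis after 24 h chemical exposure of transfected HepG2 cells. Endogenous factor activity on the BMP response element; gain or loss fitted against DMSO baseline.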

[5] = biological target: Retinoic acid receptor alpha (Homo sapiens) (UniProt P10276); experiment: ATG_DR5_RAR_CIS: Attagene CIS-FACTORIAL HepG2 Assay for human Retinoic Acid Receptor Alpha (RARE), DR5 submotif (AID 2282934); settings: HepG2 Attagene cis-factorial RARE DR5 reporter, mRNA; actives raise or lower the signal
In short: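 Endpoint fitted in both directions relative to DMSO as negative control. It reflects DR5 cis-element reporter mRNA induction in transiently transfected HepG2 cells, measured 24 h after dosing through RT-PCR and fluorescent capillary electrophoresis.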

[6] = biological target: Transcription factor E2F1 (Homo sapiens) (UniProt Q01094); experiment: ATG_E2F_CIS: Attagene CIS-FACTORIAL HepG2 Assay for human E2F Transcription Factor 1 (AID 2282935); settings: HepG2 Attagene cis-reporter, E2F reporter RNA transcripts; actives raise or lower the signal
In short: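 HepG2 cells transiently transfected with multiplexed cis-element reporter units, dosed for 24 h. Reporter mRNA measured by RT-PCR, 6-FAM primer-extension labeling, HpaI digestion and capillary electrophoresis; bidirectional fit versus DMSO baseline.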

[7] = ATG_E_Box_CIS: Attagene CIS-FACTORIAL HepG2 Assay for human Enhancer Box (E-box) (AID 2282936); settings: HepG2 E-box cis-reporter transcription, actives raise or lower the signal
In short: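 HepG2 cells transiently transfected with multiplexed cis-element reporter units sensing endogenous transcription factor activity; 24 h compound exposure. Reporter mRNA measured by RT-PCR, 6-FAM primer extension, HpaI digestion and capillary electrophoresis; bidirectional fit versus DMSO.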

[8] = ATG_M_61_CIS: Attagene CIS-FACTORIAL HepG2 Assay for M61 Transcription Factor (Internal Marker) (AID 2282937); settings: HepG2 Attagene CIS-FACTORIAL M61 internal marker reporter; actives raise or lower the signal
In short: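 HepG2 cells transiently transfected with cis-element-driven multiple reporter transcription units, dosed for 24 h. Reporter mRNA measured by RT-PCR, 6-FAM primer-extension labelling, HpaI digestion and capillary electrophoresis; bidirectional fit versus DMSO baseline.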

[9] = ATG_EGR_CIS: Attagene CIS-FACTORIAL HepG2 Assay for human Early Growth Response 1 (EGR1) (AID 2282938); settings: HepG2 Attagene CIS-FACTORIAL EGR reporter mRNA; actives raise or lower the signal
In short: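 HepG2 cells transiently transfected with cis-promoter-driven multiplexed reporter transcription units; reporter mRNA measured 24 h after compound dosing by RT-PCR, 6-FAM primer extension, HpaI digestion and capillary electrophoresis. Bidirectional fit versus DMSO baseline.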

[10] = ATG_M_19_CIS: Attagene CIS-FACTORIAL HepG2 Assay for M19 Transcription Factor (Internal Marker) (AID 2282939); settings: HepG2 Attagene CIS-FACTORIAL M19 internal marker reporter; actives raise or lower the signal
In short: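 Readout: fluorescent reporter-transcript fragments by capillary electrophoresis after RT-PCR. Human HepG2 liver cells carried transfected MRTU constructs reporting endogenous transcription-factor activity; exposure 24 h. Gain or loss of signal fitted relative to DMSO.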

[11] = ATG_Ets_CIS: Attagene CIS-FACTORIAL HepG2 Assay for human Erythroblast Transformation Specific (ETS) (AID 2282941); settings: HepG2 ETS cis-reporter transcription; AC50: actives raise or lower the signal unless noted; outcome: actives raise or lower the signal unless noted
In short: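 HepG2 cells transiently transfected with cis-promoter reporter transcription units were dosed for 24 h; reporter mRNA was measured by RT-PCR, 6-FAM primer extension, HpaI digestion and capillary electrophoresis, with bidirectional fitting against DMSO baseline.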

[12] = biological target: Hepatocyte nuclear factor 3-beta (Homo sapiens) (UniProt Q9Y261); experiment: ATG_FoxA2_CIS: Attagene CIS-FACTORIAL HepG2 Assay for human Forkhead box A2 (FOXA2) (AID 2282942); settings: HepG2 cis-reporter transcription factor activity, 24 h; actives raise or lower the signal
In short: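 HepG2 cells transiently transfected with multiple cis-regulated reporter transcription units, dosed for 24 h. Reporter mRNA measured by RT-PCR, 6-FAM labelling, HpaI digestion and capillary electrophoresis; bidirectional fitting against DMSO baseline.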

[13] = ATG_FoxO_CIS: Attagene CIS-FACTORIAL HepG2 Assay for human Forkhead box O (FoxO) (AID 2282943); settings: HepG2 Attagene cis-reporter, FoxO element, mRNA; actives raise or lower the signal
In short: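 Values reflect reporter mRNA induction or loss in HepG2 cells 24 h post-dosing, fitted bidirectionally with DMSO as negative control and baseline. Detection used RT-PCR and fluorescence capillary electrophoresis.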

[14] = ATG_GATA_CIS: Attagene CIS-FACTORIAL HepG2 Assay for human GATA Binding Protein (AID 2282944); settings: HepG2 GATA cis-element reporter, Attagene multiplex mRNA; actives raise or lower the signal
In short: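 Read-out: fluorescent reporter mRNA fragments resolved by capillary electrophoresis after RT-PCR. Human liver HepG2 cells carried transiently transfected cis-regulated reporter constructs; chemicals incubated 24 h; gain or loss of signal fitted relative to DMSO.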

[15] = ATG_GLI_CIS: Attagene CIS-FACTORIAL HepG2 Assay for human Zinc Finger Protein GLI1 (AID 2282945); settings: HepG2, Attagene cis-factorial reporter mRNA, GLI element; actives raise or lower the signal
In short: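 HepG2 cells transiently transfected with cis-promoter multiplexed reporter units report endogenous transcription factor activity. After 24 h chemical exposure, reporter mRNA was quantified by RT-PCR, 6-FAM labelling, HpaI digestion and capillary electrophoresis, with bidirectional fitting against DMSO.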

[16] = ATG_GRE_CIS: Attagene CIS-FACTORIAL HepG2 Assay for human Glucocorticoid Response Elements (GRE) (AID 2282947); settings: HepG2 GRE cis-reporter, Attagene multiplex mRNA; AC50: actives raise or lower the signal unless noted; outcome: actives raise or lower the signal unless noted
In short: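 HepG2 cells transiently transfected with multiple cis-promoter reporter units measure endogenous TF activity; 24 h compound exposure. Reporter mRNA quantified by RT-PCR, FAM labelling, HpaI digestion and capillary electrophoresis; bidirectional fit vs DMSO baseline.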

[17] = ATG_ISRE_CIS: Attagene CIS-FACTORIAL HepG2 Assay for human Interferon Regulatory Factor 1 (IRF1) binding to an Interferon-Stimulated Response Element (ISRE) (AID 2282948); settings: HepG2 ISRE cis-reporter (Attagene), mRNA transcription readout; actives raise or lower the signal
In short: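 HepG2 cells transiently transfected with multiplexed cis-promoter reporter units; after 24 h compound exposure, reporter mRNA quantified by RT-PCR, FAM labelling, HpaI digestion and capillary electrophoresis. Bidirectional fit versus DMSO baseline.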

[18] = ATG_AP_2_CIS: Attagene CIS-FACTORIAL HepG2 Assay for human Activator Protein 2 (AP-2) (AID 2282932); settings: HepG2 AP-2 cis-reporter, Attagene transcription factor profiling; AC50: actives raise or lower the signal unless noted; outcome: actives raise or lower the signal unless noted
In short: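 HepG2 cells were transiently transfected with multiple cis-promoter reporter transcription units and dosed for 24 h. Reporter mRNA was measured by RT-PCR with capillary electrophoresis fluorescence; bidirectional fits relative to DMSO baseline.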

[19] = ATG_ERE_CIS: Attagene CIS-FACTORIAL HepG2 Assay for Estrogen Response Element (ERE) (AID 2282940); settings: HepG2 ERE cis-reporter, Attagene RNA transcript; actives raise or lower the signal
In short: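 Readout: reporter mRNA induction by RT-PCR, FAM-labelled primer extension, HpaI digestion and capillary electrophoresis, 24 h after dosing transfected HepG2 cells. Endogenous transcription factors act on cis-element-regulated reporters. Gain or loss fitted against DMSO.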

[20] = biological target: Bile acid receptor (Homo sapiens) (UniProt Q96RI1); experiment: ATG_IR1_CIS: Attagene CIS-FACTORIAL HepG2 Assay for human Nuclear Receptor Subfamily 1 Group H Member 4 (NR1H4), IR1 submotif (AID 2282946); settings: IR1 reporter transcription, actives raise or lower the signal
In short: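 Transient MRTU transfection, HepG2; 24 h dosing; RNA → RT-PCR → 6-FAM primer extension → HpaI digest → capillary electrophoresis fluorescence. Gain/loss of signal fitted relative to DMSO.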

Measured: AC50

Chain of Retinoic acid receptor alpha (Homo sapiens) (P10276 whole entry, looked up): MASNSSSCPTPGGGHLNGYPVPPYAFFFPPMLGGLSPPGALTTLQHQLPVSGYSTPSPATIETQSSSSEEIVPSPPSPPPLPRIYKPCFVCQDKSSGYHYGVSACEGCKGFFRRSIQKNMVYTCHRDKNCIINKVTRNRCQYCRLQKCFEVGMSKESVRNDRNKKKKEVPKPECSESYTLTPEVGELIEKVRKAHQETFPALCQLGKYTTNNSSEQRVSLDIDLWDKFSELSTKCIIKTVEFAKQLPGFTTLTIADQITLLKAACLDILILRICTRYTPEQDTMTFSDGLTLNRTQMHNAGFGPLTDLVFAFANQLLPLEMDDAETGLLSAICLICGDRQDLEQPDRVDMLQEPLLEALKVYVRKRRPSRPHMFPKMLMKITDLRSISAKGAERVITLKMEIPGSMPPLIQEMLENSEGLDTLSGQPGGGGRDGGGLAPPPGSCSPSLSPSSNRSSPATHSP
Chain of Hepatocyte nuclear factor 3-beta (Homo sapiens) (Q9Y261 whole entry, looked up): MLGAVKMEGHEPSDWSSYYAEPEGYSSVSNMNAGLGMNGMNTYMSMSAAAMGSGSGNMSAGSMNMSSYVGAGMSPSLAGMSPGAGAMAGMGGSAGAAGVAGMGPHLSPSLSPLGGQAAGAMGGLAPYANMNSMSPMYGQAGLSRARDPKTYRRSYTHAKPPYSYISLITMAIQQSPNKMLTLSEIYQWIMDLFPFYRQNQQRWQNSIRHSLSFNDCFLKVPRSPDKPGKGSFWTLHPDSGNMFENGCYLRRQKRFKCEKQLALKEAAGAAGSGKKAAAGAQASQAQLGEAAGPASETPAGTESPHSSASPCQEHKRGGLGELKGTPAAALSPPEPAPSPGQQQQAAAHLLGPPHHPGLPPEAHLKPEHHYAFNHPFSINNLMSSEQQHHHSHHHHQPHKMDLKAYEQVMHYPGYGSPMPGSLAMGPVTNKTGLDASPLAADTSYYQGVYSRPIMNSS
Chain of Aryl hydrocarbon receptor (Homo sapiens) (P35869 whole entry, looked up): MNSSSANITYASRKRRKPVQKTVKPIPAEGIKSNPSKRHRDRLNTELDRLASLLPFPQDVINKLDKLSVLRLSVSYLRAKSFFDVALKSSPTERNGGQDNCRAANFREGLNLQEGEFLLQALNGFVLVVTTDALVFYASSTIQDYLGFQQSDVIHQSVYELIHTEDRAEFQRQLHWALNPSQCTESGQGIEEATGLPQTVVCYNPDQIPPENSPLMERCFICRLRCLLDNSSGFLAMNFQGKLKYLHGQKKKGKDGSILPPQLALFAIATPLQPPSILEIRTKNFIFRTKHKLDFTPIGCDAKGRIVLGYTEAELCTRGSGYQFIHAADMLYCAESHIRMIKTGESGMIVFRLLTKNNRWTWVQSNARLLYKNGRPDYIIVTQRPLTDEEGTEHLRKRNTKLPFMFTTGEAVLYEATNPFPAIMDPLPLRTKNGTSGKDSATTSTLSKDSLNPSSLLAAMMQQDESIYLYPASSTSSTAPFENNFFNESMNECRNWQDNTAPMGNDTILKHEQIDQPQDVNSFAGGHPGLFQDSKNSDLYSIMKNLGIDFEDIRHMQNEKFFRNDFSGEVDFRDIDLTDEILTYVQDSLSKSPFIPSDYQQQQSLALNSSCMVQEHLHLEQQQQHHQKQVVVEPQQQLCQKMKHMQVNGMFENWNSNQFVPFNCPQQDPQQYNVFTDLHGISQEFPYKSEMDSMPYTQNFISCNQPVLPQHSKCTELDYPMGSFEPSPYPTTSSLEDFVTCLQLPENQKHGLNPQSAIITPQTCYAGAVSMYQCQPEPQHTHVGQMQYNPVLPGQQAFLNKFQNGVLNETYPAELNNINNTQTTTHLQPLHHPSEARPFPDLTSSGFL
Chain of Transcription factor E2F1 (Homo sapiens) (Q01094 whole entry, looked up): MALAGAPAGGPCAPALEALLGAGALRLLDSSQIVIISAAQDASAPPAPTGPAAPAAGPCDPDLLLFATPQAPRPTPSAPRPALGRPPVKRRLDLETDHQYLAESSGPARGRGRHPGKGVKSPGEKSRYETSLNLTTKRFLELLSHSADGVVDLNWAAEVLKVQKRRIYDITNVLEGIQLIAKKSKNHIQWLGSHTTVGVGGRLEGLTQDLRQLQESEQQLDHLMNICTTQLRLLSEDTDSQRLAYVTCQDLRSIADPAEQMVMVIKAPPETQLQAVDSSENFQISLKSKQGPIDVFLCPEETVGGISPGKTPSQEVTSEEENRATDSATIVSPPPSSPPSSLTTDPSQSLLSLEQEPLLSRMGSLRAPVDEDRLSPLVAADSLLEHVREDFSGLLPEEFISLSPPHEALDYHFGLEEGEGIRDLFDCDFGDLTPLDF
Chain of Bile acid receptor (Homo sapiens) (Q96RI1 whole entry, looked up): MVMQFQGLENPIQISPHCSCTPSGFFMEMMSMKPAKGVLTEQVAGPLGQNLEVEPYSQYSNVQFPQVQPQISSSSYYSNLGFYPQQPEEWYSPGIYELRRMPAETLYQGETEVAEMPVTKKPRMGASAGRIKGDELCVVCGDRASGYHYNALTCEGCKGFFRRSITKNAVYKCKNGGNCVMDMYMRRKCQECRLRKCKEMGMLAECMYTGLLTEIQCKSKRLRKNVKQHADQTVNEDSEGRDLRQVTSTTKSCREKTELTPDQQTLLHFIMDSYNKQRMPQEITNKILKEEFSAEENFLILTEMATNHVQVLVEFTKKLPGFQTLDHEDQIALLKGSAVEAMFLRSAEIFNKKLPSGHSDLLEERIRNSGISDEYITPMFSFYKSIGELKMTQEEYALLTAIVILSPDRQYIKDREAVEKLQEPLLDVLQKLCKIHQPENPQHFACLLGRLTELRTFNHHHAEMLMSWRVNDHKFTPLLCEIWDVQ

c1cnc2c(c1)ccc1cccnc12
active: [7] 5.67 µM and 3.9 µM | [17] 7.67 µM and 7.15 µM
not listed: [18] | [19] | [20]
inactive: all other assays above

Cc1cc(=O)oc2cc(O)ccc12
active: [19] 41.8 µM and 58.5 µM
not listed: [5] | [9] | [16] | [17] | [20]
inactive: all other assays above

CC1=CC(=O)c2ccccc2C1=O
active: [2] 1.4 µM | [7] 6.91 µM
not listed: [9] | [11] | [14] | [15]
inactive: all other assays above

CN(C)CCOC(c1ccccc1)c1ccccc1
active: [1] 150 µM | [2] 64 µM | [7] 60.6 µM | [17] 100 µM
not listed: [9] | [20]
inactive: all other assays above

CCC(C)c1ccccc1O (stereo not drawn)
not listed: [13] | [19] | [20]
inactive: all other assays above
